Laboratory results reported in PubChem BioAssay (EPA / NIEHS).
Activity calls are given as the source filed them. How the source made its calls: active means hit-call score of the fitted dose curve at least 0.9, where 1 is the maximum; inactive means score below 0.9.

assay: ATG_CMV_CIS: Attagene CIS-FACTORIAL HepG2 Assay for human CMV (Internal Marker) (AID 2282928); conditions: HepG2 CMV promoter reporter, transcription factor profiling; actives raise or lower the signal;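 further: endpoint acts as a background internal control marker rather than a target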
Procedure: ATG_CIS is a cell-based, multiplexed-readout assay that uses HepG2, a human liver cell line, with measurements taken at 24 hours after chemical dosing in a 24-well plate.ATG_CMV_CIS is one of 52 assay component(s) measured or calculated from the ATG_CIS assay. It is designed to make measurements of mRNA induction, a form of inducible reporter, as detected with fluorescence intensity signals by Reverse transcription polymerase chain reaction (RT-PCR) and Capillary electrophoresis technology.Data from the assay component ATG_CMV_CIS was analyzed into 1 assay endpoint. This assay endpoint, ATG_CMV_CIS, was analyzed with bidirectional fitting relative to DMSO as the negative control and baseline of activity. Using a type of inducible reporter, measures of mRNA for gain or loss-of-signal activity can be used to understand the background control at the transcription factor-level as they relate to the gene . Furthermore, this assay endpoint can be referred to as a secondary readout, because this assay has produced multiple assay endpoints where this one serves a background control function. To generalize the intended target to other relatable targets, this assay endpoint is annotated to the background measurement intended target family, where the subfamily is internal marker.
Human liver HepG2 cells are transiently transfected with multiple reporter transcription units (MRTUs) in 6-well plates using FuGene 6 reagent (Roche; 3 ml FuGene/1 mg DNA). The MRTU constructs are regulated by a cis-regulating element (promoter). […] A major difference between the CIS and TRANS system is that in CIS activities of endogenous TFs are measured, whereas the TRANS assay evaluates changes in activities of exogenous, chimeric NR-Gal4 proteins. […] At the end of 24 hour incubation, total RNA was isolated using TriZol reagent (Invitrogen). The isolated RNA is then reverse-transcribed using oligo(dT) primer and Mo-MLV reverse transcriptase (Invitrogen) with DNAse I (Ambion) treatment for 30 min. The one-tenth of the produced cDNA was amplified by PCR using Taq DNA polymerase (Invitrogen) and two reporter sequence-specific primers. The PCR products were fluorescently labeled by primer extension with 6-arboxyfluorescein (6-FAM) 5'-labeled reporter sequence-specific primer (2 min at 95 C, 20 s at 68 C and 10 min at 72 C) and these products were digested with 5U of HpaI (New England Biolabs) for 2h at 37 C. The fragments were purified using Qiaquick PCR columns (Qiagen), analyzed on an ABI 3130xL genetic analyzer (Applied Biosystems) with peak positions identified by using a set of X-rhodamine (ROX)-labeled MapMarker1000 molecular weight standards (BioVentures). The raw capillary electrophoresis data was processed using Attagraph software (Attagene).

Row | SMILES | outcome | AC50
1 | CN(C)CCC#N | inactive | 
2 | CCOC(=O)COc1ccc(Cl)cc1Cl | inactive | 
3 | CC(C)CCCCCCCOC(=O)c1ccccc1C(=O)OCCCCCCCC(C)C | inactive | 
4 | CC(C)C(=O)Cl | inactive | 
5 | CC1(C)C(=O)NC(=O)NC1=O | inactive | 
6 | CC(C)(c1cc(Cl)c(O)c(Cl)c1)c1cc(Cl)c(O)c(Cl)c1 |  | 8 µM (active)
7 | S=c1[nH]c2ccccc2[nH]1 | inactive | 
8 | CC[N+](=O)[O-] | inactive | 
9 | CCCCOP(=O)(O)OCCCC | inactive | 
10 | C=Cc1cccc(CCl)c1 | inactive | 
11 | NNc1ccccc1 | inactive | 
12 | CC(Cc1ccc(C(C)(C)C)cc1)CN1C[C@@H](C)O[C@@H](C)C1 (stereo not given in full) |  | 38.6 µM (active)
13 | CCOP(=O)(OCC)OCC | inactive | 
14 | O=C(CCl)c1ccccc1 | inactive | 
15 | CC(=O)c1cc2c(cc1C)C(C)(C)C(C)CC2(C)C (stereo not given) |  | 28.1 µM (active)
16 | C=CCO | inactive | 
17 | CCCCCCCCCCCC#N |  | 103 µM (active)
18 | c1ccc(Nc2ccc3ccccc3c2)cc1 | inactive | 
19 | COCC(=O)N(c1c(C)cccc1C)N1CCOC1=O | inactive | 
20 | CN(N=O)c1ccccc1 | inactive | 

Row | SMILES | outcome | AC50
21 | O=[N+]([O-])c1ccc(Cl)cc1 | inactive | 
22 | C=CCc1ccc(OC(=O)Cc2ccccc2)c(OC)c1 | inactive | 
23 | [CH3][Sn]([CH3])([Cl])[Cl] | inactive | 
24 | O=C1C=CC(=O)C=C1 | inactive | 
25 | O=P1(NCCCl)OCCCN1CCCl (stereo not given) | inactive | 
26 | C[N+](C)(C)CC(=O)O | inactive | 
27 | CCCOC(=O)c1ccccc1C(=O)OCCC | inactive | 
28 | Nc1cc(Cl)cc(Cl)c1 | inactive | 
29 | CC(C)(Cl)Cl | inactive | 
30 | N#CCNCC#N | inactive | 
31 | ClCCCCCCCl | inactive | 
32 | CN1C(=O)CCS(=O)(=O)C1c1ccc(Cl)cc1 (stereo not given) | inactive | 
33 | [CH3][Sn]([Cl])([Cl])[Cl] | inactive | 
34 | O=C(NCNC(=O)NC1C(=O)NC(=O)N1CO)NC1C(=O)NC(=O)N1CO (stereo not given) | inactive | 
35 | CC1(C)CC(=O)CC(C)(C)N1[O] | inactive | 
36 | Nc1ccccc1 | inactive | 
37 | CCC(C)(C)O | inactive | 
38 | O=C(CCN1CC1)OCC(CO)(COC(=O)CCN1CC1)COC(=O)CCN1CC1 | inactive | 
39 | c1ccc2c(c1)CCCC2 | inactive | 
40 | C[C@]12CC[C@H]3[C@@H](CC[C@@]45O[C@@H]4C(O)=C(C#N)C[C@]35C)[C@@H]1CC[C@@H]2O |  | 100 µM (active)
